According to the supplement of paper PMC10849652:
The full data set covers some 7,900 targets. This sample favours those with a hit. About 0.6% of all pairs of compound and target were hits.

Columns and labels:
Test in all cases: log2 fold change, soluble protein after heating vs DMSO (PISA); higher = thermal stabilisation; K562 cells, 10 uM, 30 min; active = over 0.2 and 3.5 SD of the protein, either way, in both replicates (recomputed)
[1] = compound: C1=CC=C(C=C1)[C@H](COC2=CC3=C(C=C2)NC(=O)N3)NC(=O)C4=CC=CN(C4=O)CC5=CC(=C(C=C5)F)F
Outline: (§1)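 For each measurement, 10 μM compound was applied for 30 min to K562 cells at 2×10^6 cells/mL. Aliquots were heated for 3 min across 48°C-58°C, pooled, and extracted in PBS with 0.5% NP-40 at 4°C; the supernatant after 21,000xg for 90 min was soluble protein. This was quantified by TMTpro 16plex LC-MS/MS with channel sums equalised, and thermal stability was reported relative to control samples from duplicates, on a log2 fold-change scale.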

[2] = compound: CC1=C(SC2=C1C(=N[C@H](C3=NN=C(N32)C)CC(=O)N)C4=CC=C(C=C4)Cl)C
Outline: as §1

[3] = compound: CC1=C2C(=CC=C1)N=C(N(C2=O)C3=CC=CC=C3C)CN4C=NC5=C(N=CN=C54)N
Outline: as §1

[4] = compound: Cc1sc2c(c1C)C(c1ccc(Cl)cc1)=N[C@@H](CC(=O)OC(C)(C)C)c1nnc(C)n1-2
Outline: as §1

[5] = compound: c1ccc([C@@H]2C[C@H]2NC2CCNCC2)cc1
Outline: as §1

Measured: log2 fold change

RIC8A isoform 3 (UniProt Q9NPQ8)
inactive: [1] -0.033 | [2] 0.02 | [3] 0.015 | [4] -0.041 | [5] -0.094

SELENOH (UniProt Q8IZQ5)
inactive: [1] 0.049 | [2] -0.107 | [3] -0.258 | [4] -0.028 | [5] 0.08

SGPL1 (UniProt O95470)
Chain of UniProt O95470 (O95470 whole entry, looked up): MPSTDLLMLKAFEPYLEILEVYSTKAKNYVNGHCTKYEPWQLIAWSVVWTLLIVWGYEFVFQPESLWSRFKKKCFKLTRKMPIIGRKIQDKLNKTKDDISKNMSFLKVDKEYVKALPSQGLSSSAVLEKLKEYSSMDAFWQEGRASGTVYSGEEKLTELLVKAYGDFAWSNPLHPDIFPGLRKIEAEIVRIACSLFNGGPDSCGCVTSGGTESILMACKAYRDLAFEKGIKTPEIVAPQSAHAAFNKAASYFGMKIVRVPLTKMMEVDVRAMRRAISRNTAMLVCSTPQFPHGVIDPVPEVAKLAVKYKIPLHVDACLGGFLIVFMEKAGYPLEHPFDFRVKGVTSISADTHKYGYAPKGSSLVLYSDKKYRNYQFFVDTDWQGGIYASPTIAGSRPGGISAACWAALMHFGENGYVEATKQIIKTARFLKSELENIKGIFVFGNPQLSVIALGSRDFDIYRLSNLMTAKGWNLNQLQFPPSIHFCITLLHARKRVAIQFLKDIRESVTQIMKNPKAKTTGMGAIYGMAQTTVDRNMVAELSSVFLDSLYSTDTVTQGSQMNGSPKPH
inactive: [1] 0.041 | [2] -0.014 | [3] 0.005 | [4] 0.049 | [5] -0.004

RNASEH2A (UniProt O75792)
Chain of UniProt O75792 (O75792 whole entry, looked up): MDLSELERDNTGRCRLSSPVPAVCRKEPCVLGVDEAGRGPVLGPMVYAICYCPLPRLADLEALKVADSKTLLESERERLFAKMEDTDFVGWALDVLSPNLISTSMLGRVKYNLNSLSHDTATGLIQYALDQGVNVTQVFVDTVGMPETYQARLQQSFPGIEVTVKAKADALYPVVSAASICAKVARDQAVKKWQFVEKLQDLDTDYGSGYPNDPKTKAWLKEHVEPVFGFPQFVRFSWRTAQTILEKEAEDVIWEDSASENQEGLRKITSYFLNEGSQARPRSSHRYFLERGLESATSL
inactive: [1] -0.008 | [2] 0.065 | [3] 0.183 | [4] -0.025 | [5] -0.01

RDH11 (UniProt Q8TC12)
inactive: [1] 0.258 | [2] 0.06 | [3] 0.266 | [4] 0.115 | [5] -0.058

RAP2C (UniProt Q9Y3L5)
Chain of UniProt Q9Y3L5 (Q9Y3L5 whole entry, looked up): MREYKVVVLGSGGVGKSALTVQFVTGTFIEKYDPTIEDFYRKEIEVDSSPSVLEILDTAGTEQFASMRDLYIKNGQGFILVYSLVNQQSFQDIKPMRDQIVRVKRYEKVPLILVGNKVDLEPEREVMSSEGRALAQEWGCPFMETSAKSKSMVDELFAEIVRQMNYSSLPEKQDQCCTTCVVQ
inactive: [1] 0 | [2] 0.055 | [3] -0.012 | [4] 0.038 | [5] -0.011

SKP1 (UniProt P63208)
Chain of UniProt P63208 (P63208 whole entry, looked up): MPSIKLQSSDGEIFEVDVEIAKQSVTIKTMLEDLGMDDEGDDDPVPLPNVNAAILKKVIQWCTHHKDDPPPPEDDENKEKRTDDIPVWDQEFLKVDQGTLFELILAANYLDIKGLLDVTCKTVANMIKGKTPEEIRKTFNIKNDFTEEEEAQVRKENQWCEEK
inactive: [1] -0.035 | [2] -0.008 | [3] 0 | [4] -0.036 | [5] -0.017

RALA (UniProt P11233)
inactive: [1] 0.021 | [2] 0.046 | [3] 0.027 | [4] -0.016 | [5] 0.069

RCC1 isoform 2 (UniProt P18754)
inactive: [1] -0.175 | [2] 0.096 | [3] 0.176 | [4] 0.012 | [5] -0.058

RNF167 (UniProt Q9H6Y7)
inactive: [1] -0.025 | [2] -0.011 | [3] 0.002 | [4] -0.017 | [5] 0.001

RRP12 (UniProt Q5JTH9)
Chain of UniProt Q5JTH9 (Q5JTH9 whole entry, looked up): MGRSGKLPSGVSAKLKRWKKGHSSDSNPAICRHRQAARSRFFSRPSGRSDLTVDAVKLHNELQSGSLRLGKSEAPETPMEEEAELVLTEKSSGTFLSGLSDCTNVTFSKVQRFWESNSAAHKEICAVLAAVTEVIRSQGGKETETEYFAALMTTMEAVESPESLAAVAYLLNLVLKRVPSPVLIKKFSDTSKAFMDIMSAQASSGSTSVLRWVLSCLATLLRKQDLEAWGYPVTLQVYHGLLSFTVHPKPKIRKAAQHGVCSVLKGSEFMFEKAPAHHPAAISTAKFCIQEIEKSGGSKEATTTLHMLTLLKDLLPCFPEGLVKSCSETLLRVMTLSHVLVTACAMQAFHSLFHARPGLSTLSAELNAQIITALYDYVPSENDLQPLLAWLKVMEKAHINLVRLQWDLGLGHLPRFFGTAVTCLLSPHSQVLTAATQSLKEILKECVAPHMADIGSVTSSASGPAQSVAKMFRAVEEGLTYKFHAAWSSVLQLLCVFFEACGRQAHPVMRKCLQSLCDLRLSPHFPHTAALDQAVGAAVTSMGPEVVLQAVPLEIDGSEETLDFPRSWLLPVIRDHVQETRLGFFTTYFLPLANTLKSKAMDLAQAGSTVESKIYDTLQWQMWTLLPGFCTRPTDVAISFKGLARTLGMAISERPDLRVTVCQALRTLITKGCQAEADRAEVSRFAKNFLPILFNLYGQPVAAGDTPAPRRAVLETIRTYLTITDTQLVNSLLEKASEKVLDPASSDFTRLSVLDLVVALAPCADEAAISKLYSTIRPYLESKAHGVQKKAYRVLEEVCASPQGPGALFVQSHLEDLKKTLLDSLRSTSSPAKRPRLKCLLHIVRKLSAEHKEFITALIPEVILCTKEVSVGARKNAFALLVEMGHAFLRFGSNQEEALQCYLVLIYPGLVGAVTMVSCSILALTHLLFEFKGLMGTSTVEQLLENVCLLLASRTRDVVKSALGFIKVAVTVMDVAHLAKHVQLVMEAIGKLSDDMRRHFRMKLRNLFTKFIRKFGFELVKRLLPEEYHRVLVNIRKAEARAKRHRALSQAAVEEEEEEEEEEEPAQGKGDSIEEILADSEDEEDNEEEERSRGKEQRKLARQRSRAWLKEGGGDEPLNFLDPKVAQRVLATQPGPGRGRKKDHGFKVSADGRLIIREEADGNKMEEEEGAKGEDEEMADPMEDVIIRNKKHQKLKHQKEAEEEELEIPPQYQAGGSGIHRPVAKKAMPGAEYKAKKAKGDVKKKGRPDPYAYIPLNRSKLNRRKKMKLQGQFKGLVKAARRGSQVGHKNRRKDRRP
inactive: [1] -0.015 | [2] -0.068 | [3] 0.045 | [4] 0.001 | [5] 0

RHEB (UniProt Q15382)
Chain of UniProt Q15382 (Q15382 whole entry, looked up): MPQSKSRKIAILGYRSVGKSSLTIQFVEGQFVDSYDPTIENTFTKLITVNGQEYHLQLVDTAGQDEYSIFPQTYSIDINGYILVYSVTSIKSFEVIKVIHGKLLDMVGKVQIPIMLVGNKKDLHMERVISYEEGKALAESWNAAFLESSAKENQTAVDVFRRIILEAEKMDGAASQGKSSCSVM
inactive: [1] 0.008 | [2] 0.04 | [3] 0.055 | [4] -0.048 | [5] -0.001

RAD50 isoform 2 (UniProt Q92878)
Chain of UniProt Q92878 (Q92878 whole entry, looked up): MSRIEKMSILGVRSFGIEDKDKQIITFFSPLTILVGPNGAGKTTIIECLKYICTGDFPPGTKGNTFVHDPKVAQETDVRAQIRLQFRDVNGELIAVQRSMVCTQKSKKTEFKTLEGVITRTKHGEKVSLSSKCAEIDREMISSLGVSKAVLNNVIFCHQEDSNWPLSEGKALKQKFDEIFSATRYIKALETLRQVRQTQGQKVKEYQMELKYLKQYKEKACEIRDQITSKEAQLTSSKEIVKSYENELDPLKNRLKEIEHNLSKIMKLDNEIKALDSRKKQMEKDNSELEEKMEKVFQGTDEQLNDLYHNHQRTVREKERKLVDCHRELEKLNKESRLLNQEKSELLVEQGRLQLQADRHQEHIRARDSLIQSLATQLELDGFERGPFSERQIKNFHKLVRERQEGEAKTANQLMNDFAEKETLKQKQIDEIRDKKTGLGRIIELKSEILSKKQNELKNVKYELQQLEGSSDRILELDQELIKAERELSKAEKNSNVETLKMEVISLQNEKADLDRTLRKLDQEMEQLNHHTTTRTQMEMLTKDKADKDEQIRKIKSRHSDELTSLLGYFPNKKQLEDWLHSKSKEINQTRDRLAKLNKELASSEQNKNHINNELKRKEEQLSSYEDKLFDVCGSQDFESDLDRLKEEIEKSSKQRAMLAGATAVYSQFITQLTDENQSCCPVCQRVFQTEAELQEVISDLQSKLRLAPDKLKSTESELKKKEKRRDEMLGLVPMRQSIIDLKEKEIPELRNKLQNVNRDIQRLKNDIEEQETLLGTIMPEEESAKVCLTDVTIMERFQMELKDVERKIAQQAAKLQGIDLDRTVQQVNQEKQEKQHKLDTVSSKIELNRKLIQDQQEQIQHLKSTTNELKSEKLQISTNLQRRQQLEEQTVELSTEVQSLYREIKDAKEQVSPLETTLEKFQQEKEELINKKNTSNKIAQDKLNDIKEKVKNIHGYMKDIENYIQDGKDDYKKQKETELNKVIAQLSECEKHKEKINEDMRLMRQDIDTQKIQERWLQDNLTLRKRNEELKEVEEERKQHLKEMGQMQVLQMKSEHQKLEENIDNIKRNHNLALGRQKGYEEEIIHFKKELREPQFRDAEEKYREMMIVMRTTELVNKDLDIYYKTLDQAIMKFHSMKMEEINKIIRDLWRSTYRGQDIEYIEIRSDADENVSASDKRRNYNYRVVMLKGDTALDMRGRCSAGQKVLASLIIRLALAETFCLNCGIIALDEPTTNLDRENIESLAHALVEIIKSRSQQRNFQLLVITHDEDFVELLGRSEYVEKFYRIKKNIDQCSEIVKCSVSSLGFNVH
inactive: [1] -0.006 | [2] 0.017 | [3] 0.061 | [4] 0 | [5] 0.014

RPS4X (UniProt P62701)
inactive: [1] 0.105 | [2] -0.255 | [3] -0.232 | [4] 0.148 | [5] 0.001

RNASET2 (UniProt O00584)
inactive: [1] 0.037 | [2] -0.038 | [3] 0.063 | [4] -0.013 | [5] 0.012

RRP9 (UniProt O43818)
inactive: [1] 0.036 | [2] -0.136 | [3] 0.02 | [4] 0.015 | [5] 0.1

SCLT1 (UniProt Q96NL6)
inactive: [1] 0.078 | [2] 0.215 | [3] 0.222 | [4] 0.001 | [5] -0.039

SCYL3 isoform 2 (UniProt Q8IZE3)
inactive: [1] -0.014 | [2] -0.006 | [3] 0.055 | [4] 0.041 | [5] -0.113

RETREG3 (UniProt Q86VR2)
Chain of UniProt Q86VR2 (Q86VR2 whole entry, looked up): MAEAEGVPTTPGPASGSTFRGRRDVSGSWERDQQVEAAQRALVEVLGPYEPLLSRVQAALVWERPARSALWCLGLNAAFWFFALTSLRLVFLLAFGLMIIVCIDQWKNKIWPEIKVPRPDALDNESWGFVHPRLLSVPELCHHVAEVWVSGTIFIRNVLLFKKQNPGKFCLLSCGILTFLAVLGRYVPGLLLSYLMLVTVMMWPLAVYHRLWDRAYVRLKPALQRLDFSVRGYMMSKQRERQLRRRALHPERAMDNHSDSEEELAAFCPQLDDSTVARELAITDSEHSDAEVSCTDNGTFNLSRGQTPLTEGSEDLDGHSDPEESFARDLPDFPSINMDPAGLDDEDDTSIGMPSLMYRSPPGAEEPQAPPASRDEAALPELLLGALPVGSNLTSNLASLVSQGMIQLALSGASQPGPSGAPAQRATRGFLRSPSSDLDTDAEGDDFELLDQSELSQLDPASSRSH
inactive: [1] 0.076 | [2] 0.085 | [3] 0.007 | [4] -0.046 | [5] -0.037

RPTOR (UniProt Q8N122)
inactive: [1] -0.022 | [2] -0.015 | [3] 0.095 | [4] -0.02 | [5] 0.032

RIOK3 (UniProt O14730)
inactive: [1] -0.015 | [2] -0.008 | [3] -0.016 | [4] -0.008 | [5] 0.024

SART3, A0A499FI31
inactive: [1] -0.008 | [2] 0.015 | [3] 0.056 | [4] -0.08 | [5] -0.006

RBM22 (UniProt Q9NW64)
Chain of UniProt Q9NW64 (Q9NW64 whole entry, looked up): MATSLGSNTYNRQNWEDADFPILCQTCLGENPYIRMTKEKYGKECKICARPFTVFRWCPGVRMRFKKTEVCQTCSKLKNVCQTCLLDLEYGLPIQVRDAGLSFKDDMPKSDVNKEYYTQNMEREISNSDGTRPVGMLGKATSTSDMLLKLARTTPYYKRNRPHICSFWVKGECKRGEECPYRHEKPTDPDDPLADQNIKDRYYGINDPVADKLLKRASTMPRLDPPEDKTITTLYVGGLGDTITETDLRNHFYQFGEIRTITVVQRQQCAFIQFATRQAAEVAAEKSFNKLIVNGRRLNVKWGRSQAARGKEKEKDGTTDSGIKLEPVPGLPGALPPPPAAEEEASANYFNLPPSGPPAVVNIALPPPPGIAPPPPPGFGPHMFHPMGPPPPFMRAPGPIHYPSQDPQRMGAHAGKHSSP
inactive: [1] 0.033 | [2] -0.022 | [3] -0.013 | [4] 0.027 | [5] 0.049

RALY (UniProt Q9UKM9)
inactive: [1] 0.102 | [2] -0.379 | [3] -0.243 | [4] 0.031 | [5] 0.003

RPS19 (UniProt P39019)
inactive: [1] 0.108 | [2] -0.158 | [3] -0.197 | [4] 0.107 | [5] -0.002

RARS2 (UniProt Q5T160)
inactive: [1] 0.021 | [2] 0.046 | [3] 0.044 | [4] -0.026 | [5] -0.007

RABGAP1L isoform 3 (UniProt Q5R372)
inactive: [1] 0.007 | [2] 0.024 | [3] 0.033 | [4] -0.015 | [5] -0.005
